Our source for the growth inhibition values is PubChem BioAssay (NCI).

Compounds without any hit were thinned out: in the full panel of roughly 79,000, 15% have a hit. A number with no mark means an inactive call. Calls of active or inactive are those of the source. Cut-off read from the data, not from the text of the source: active = growth inhibition above about 70%; inactive = the rest.

A short description of assay [1]: NCI Yeast Anticancer Drug Screen. Data for the rad50 strain (AID 155).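 Note: 0% = growth of vehicle-only cultures of the same strain.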 To be noted: S. cerevisiae rad50 strain growth inhibition, stronger effect = higher value. In a few lines:
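DNA repair mutant yeast, compound exposure, growth read-out; inhibition is taken relative to vehicle.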

Assay [2] in a line: NCI Yeast Anticancer Drug Screen. Data for the mec2-1 strain (AID 157). To be noted: S. cerevisiae mec2-1 strain, stronger effect = higher value. An outline of the steps:
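Yeast mec2-1 mutant treated with compound. Readout: growth inhibition vs vehicle controls.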

Assay [3] is described as follows: NCI Yeast Anticancer Drug Screen. Data for the sgs1 mgt1 strain (AID 161).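 Note: 0% = growth of cultures given vehicle only.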 To be noted: S. cerevisiae sgs1 mgt1 strain, stronger effect = higher value. An outline of the steps: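 Test agents were incubated with a DNA-repair-mutant yeast strain. Growth was then read and compared against vehicle-treated controls.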
A short description of assay [4]: NCI Yeast Anticancer Drug Screen. Data for the cln2 rad14 strain (AID 165).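 Note: 0% = growth equal to vehicle treated cultures.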 To be noted: S. cerevisiae cln2 rad14 strain, stronger effect = higher value. An outline of the steps:
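cln2 rad14 yeast strain; compound exposure; growth inhibition read vs vehicle controls.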

Assay [5] in a line: NCI Yeast Anticancer Drug Screen. Data for the bub3 strain (AID 167). To be noted: S. cerevisiae bub3 mutant strain, stronger effect = higher value. In a few lines:
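In this screen, a yeast mutant lacking normal mitotic checkpoint function is challenged with compound. Relative growth versus vehicle gives the inhibition value.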

Assay [6] can be described thus: NCI Yeast Anticancer Drug Screen. Data for the mlh1 rad18 strain (AID 175). To be noted: S. cerevisiae mlh1 rad18 strain growth inhibition, stronger effect = higher value. In a few lines:
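Yeast w/ defined DNA-repair lesions; compound exposure; growth vs vehicle controls → % inhibition.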

Setting [7] is: at 5.0 µM (retest, dose inferred, filed as 0.5).
Where [8] appears, read: at 50.0 µM (retest, dose inferred, filed as 5.0).

As to `CN(CCCl)c1ccc(/C=C/C2=[N+](C)c3ccccc3C2(C)C)cc1`, the growth inhibition in assay [1] (setting [7]) was -6%; in assay [1] (setting [8]), 98% (active); in assay [1] (at 50.0 µM), 99.5% (active); in assay [2] (setting [7]), -3%; in assay [2] (setting [8]), 98% (active); in assay [2] (at 50.0 µM) it was 99.5% (active). The growth inhibition in assay [3] (setting [7]) is -6%; in assay [3] (setting [8]) it was 98% (active); in assay [3] (at 50.0 µM), 99.7% (active); in assay [4] (setting [7]) it was -2%; in assay [4] (setting [8]) it was 98% (active); in assay [4] (at 50.0 µM) it was 98.4% (active). Further, the growth inhibition in assay [5] (setting [7]) is -3%; in assay [5] (setting [8]), 99% (active); in assay [5] (at 50.0 µM), 99.2% (active); in assay [6] (setting [7]), 9%; in assay [6] (setting [8]), 98% (active); in assay [6] (at 50.0 µM), 98.7% (active).

As to `O=[N+]([O-])c1ccc(N(CCO)CCO)c2c1no[n+]2[O-]`, the growth inhibition is 39% in assay [1] (setting [7]); 92% (active) in assay [1] (setting [8]); 81.4% (active) in assay [1] (at 50.0 µM); 25% in assay [2] (setting [7]); 70% (active) in assay [2] (setting [8]); 54.4% in assay [2] (at 50.0 µM). Besides, the growth inhibition in assay [3] (setting [7]) is 35%; in assay [3] (setting [8]), 83% (active); in assay [3] (at 50.0 µM) it was 69.2%; in assay [4] (setting [7]), 8%; in assay [4] (setting [8]) it was 44%; in assay [4] (at 50.0 µM), 44.3%. Moreover, the growth inhibition in assay [5] (setting [7]) is 4%; in assay [5] (setting [8]), 40%; in assay [5] (at 50.0 µM) it was 61.5%; in assay [6] (setting [7]), 42%; in assay [6] (setting [8]) it was 90% (active); in assay [6] (at 50.0 µM), 78.8% (active).

For the compound `O=[As]c1ccccc1O` (configuration not stated), the growth inhibition is 1% in assay [1] (setting [7]); 96% (active) in assay [1] (setting [8]); 96.6% (active) in assay [1] (at 50.0 µM); 0% in assay [2] (setting [7]); 98% (active) in assay [2] (setting [8]); 98.1% (active) in assay [2] (at 50.0 µM). Also, the growth inhibition in assay [3] (setting [7]) was 2%; in assay [3] (setting [8]) it was 98% (active); in assay [3] (at 50.0 µM), 90.3% (active); in assay [4] (setting [7]), -9%; in assay [4] (setting [8]), 98% (active); in assay [4] (at 50.0 µM) it was 92.2% (active). Besides, the growth inhibition in assay [5] (setting [7]) is -5%; in assay [5] (setting [8]), 97% (active); in assay [5] (at 50.0 µM), 97.3% (active); in assay [6] (setting [7]), -1%; in assay [6] (setting [8]), 98% (active); in assay [6] (at 50.0 µM), 96.5% (active).

For the compound `O=[N+]([O-])c1ccc(C(Br)Br)cc1`, the growth inhibition in assay [1] (setting [7]) was 93% (active); in assay [1] (setting [8]), 99% (active); in assay [1] (at 50.0 µM) it was 99.6% (active); in assay [2] (setting [7]) it was 74% (active); in assay [2] (setting [8]), 99% (active); in assay [2] (at 50.0 µM) it was 99.6% (active). Moreover, the growth inhibition in assay [3] (setting [7]) was 79% (active); in assay [3] (setting [8]) it was 99% (active); in assay [3] (at 50.0 µM), 99.7% (active); in assay [4] (setting [7]), 70% (active); in assay [4] (setting [8]), 99% (active); in assay [4] (at 50.0 µM), 98.6% (active). The growth inhibition is 74% (active) in assay [5] (setting [7]); 99% (active) in assay [5] (setting [8]); 99.5% (active) in assay [5] (at 50.0 µM); 97% (active) in assay [6] (setting [7]); 99% (active) in assay [6] (setting [8]); 99.5% (active) in assay [6] (at 50.0 µM).

In the case of `Sc1nc2ccccc2s1.Sc1nc2ccccc2s1.Sc1nc2ccccc2s1.Sc1nc2ccccc2s1.[Cl][Rh][Cl]`, the growth inhibition in assay [1] (setting [7]) was 20%; in assay [1] (setting [8]), 95% (active); in assay [1] (at 50.0 µM), 95.7% (active); in assay [2] (setting [7]), 12%; in assay [2] (setting [8]), 96% (active); in assay [2] (at 50.0 µM), 98.5% (active). In addition, the growth inhibition was 38% in assay [3] (setting [7]); 97% (active) in assay [3] (setting [8]); 93.3% (active) in assay [3] (at 50.0 µM); 0% in assay [4] (setting [7]); 94% (active) in assay [4] (setting [8]); 97.1% (active) in assay [4] (at 50.0 µM). Moreover, the growth inhibition in assay [5] (setting [7]) is 31%; in assay [5] (setting [8]) it was 97% (active); in assay [5] (at 50.0 µM), 96.8% (active); in assay [6] (setting [7]), 43%; in assay [6] (setting [8]), 96% (active); in assay [6] (at 50.0 µM) it was 97.7% (active).

Consider `CCCCSc1ccc(C(SCCN(CC)CC)c2ccccc2)cc1` (configuration not stated), for which the growth inhibition in assay [1] (setting [7]) was 12%; in assay [1] (setting [8]), 99% (active); in assay [1] (at 50.0 µM) it was 99.8% (active); in assay [2] (setting [7]), 11%; in assay [2] (setting [8]), 100% (active); in assay [2] (at 50.0 µM), 99.8% (active). Also, the growth inhibition in assay [3] (setting [7]) is 45%; in assay [3] (setting [8]), 100% (active); in assay [3] (at 50.0 µM), 99.8% (active); in assay [4] (setting [7]) it was 32%; in assay [4] (setting [8]) it was 99% (active); in assay [4] (at 50.0 µM), 99.8% (active). Moreover, the growth inhibition in assay [5] (setting [7]) is 36%; in assay [5] (setting [8]), 99% (active); in assay [5] (at 50.0 µM), 99.7% (active); in assay [6] (setting [7]), 27%; in assay [6] (setting [8]), 99% (active); in assay [6] (at 50.0 µM) it was 99.7% (active).

For the compound `CC/C(=C/c1ccc(OC)cc1)[N+](=O)[O-]`, the growth inhibition in assay [1] (setting [7]) was 80% (active); in assay [1] (setting [8]), 99% (active); in assay [1] (at 50.0 µM), 99.2% (active); in assay [2] (setting [7]) it was 35%; in assay [2] (setting [8]), 100% (active); in assay [2] (at 50.0 µM), 99.7% (active). The growth inhibition in assay [3] (setting [7]) is 46%; in assay [3] (setting [8]), 99% (active); in assay [3] (at 50.0 µM) it was 99.5% (active); in assay [4] (setting [7]) it was 20%; in assay [4] (setting [8]) it was 100% (active); in assay [4] (at 50.0 µM), 99% (active). Also, the growth inhibition in assay [5] (setting [7]) was 49%; in assay [5] (setting [8]) it was 99% (active); in assay [5] (at 50.0 µM) it was 99.3% (active); in assay [6] (setting [7]), 40%; in assay [6] (setting [8]), 99% (active); in assay [6] (at 50.0 µM) it was 99.2% (active).

For `S=C=[N][Sn]([N]=C=S)([c]1ccccc1)[c]1ccccc1.c1ccc2nc(-c3ccc4ccccc4n3)ccc2c1`, the growth inhibition in assay [1] (setting [7]) was 72% (active); in assay [1] (setting [8]), 98% (active); in assay [1] (at 50.0 µM), 89.3% (active); in assay [2] (setting [7]), 65%; in assay [2] (setting [8]) it was 99% (active); in assay [2] (at 50.0 µM), 91.2% (active). Moreover, the growth inhibition was 84% (active) in assay [3] (setting [7]); 99% (active) in assay [3] (setting [8]); 91.5% (active) in assay [3] (at 50.0 µM); 51% in assay [4] (setting [7]); 99% (active) in assay [4] (setting [8]); 90.8% (active) in assay [4] (at 50.0 µM). The growth inhibition in assay [5] (setting [7]) was 85% (active); in assay [5] (setting [8]), 99% (active); in assay [5] (at 50.0 µM) it was 90% (active); in assay [6] (setting [7]), 77% (active); in assay [6] (setting [8]) it was 98% (active); in assay [6] (at 50.0 µM), 77.5% (active).

On to `CC(=O)c1ccccc1O.CO.CO.[Cl][Ta][Cl]`, for which the growth inhibition is 1% in assay [1] (setting [7]); 1% in assay [1] (setting [8]); -13% in assay [1] (at 50.0 µM); 15% in assay [2] (setting [7]); -7% in assay [2] (setting [8]); -5.75% in assay [2] (at 50.0 µM). The growth inhibition in assay [3] (setting [7]) is -14%; in assay [3] (setting [8]), 0%; in assay [3] (at 50.0 µM), -9.65%; in assay [4] (setting [7]), -7%; in assay [4] (setting [8]), -6%; in assay [4] (at 50.0 µM) it was 33.9%. Besides, the growth inhibition in assay [5] (setting [7]) was -1%; in assay [5] (setting [8]), -5%; in assay [5] (at 50.0 µM), 3.45%; in assay [6] (setting [7]), -6%; in assay [6] (setting [8]), 1%; in assay [6] (at 50.0 µM), -10.2%.
